Test results reported in a collection of fitness landscapes (doi:10.1126/science.1257360).
In all, about 140,000 sequences were measured (“enrichment ratio after two sorts for PhoP signalling”: median about 0, highest 2% from about 11 on). The list comes from a sample in which the highest values are over-represented; it also holds similar and randomly drawn sequences.

B1: PhoQ; a variant is named by its letters at X, in order, P23837 (parent)
chain: MKKLLRLFFPLSLRVRFLLATAAVVLVLSLAYGMVALIGYSVSFDKTTFRLLRGESNLFYTLAKWENNKLHVELPENIDKQSPTMTLIYDENGQLLWAQRDVPWLMKMIQPDWLKSNGFHEIEADVNDTSLLLSGDHSIQQQLQEVREDDDDAEMTHSVAVNVYPATSRMPKLTIVVVDTIPVELKSSYMVWSWFIYVLSANLLLVIPLLWVAAWWSLRPIEALAKEVRELEEHNRELLNPATTRELTSLVRNLNRLLKSERERYDKYRTTLTDLTHSLKTPLXXLQXXLRSLRSEKMSVSDAEPVMLEQISRISQQIGYYLHRASMRGGTLLSRELHPVAPLLDNLTSALNKVYQRKGVNISLDISPEISFVGEQNDFVEVMGNVLDNACKYCLEFVEISARQTDEHLYIVVEDDGPGIPLSKREVIFDRGQRVDTLRPGQGVGLAVAREITEQYEGKIVAGESMLGGARMEVIFGRQHSAPKDE

Variants of: B1
Assay: enrichment ratio after two sorts for PhoP signalling (ratio (wild type AVST 3.29)); higher = more functional
Details: with PhoP (E. coli)

| Variant | enrichment ratio |
| --- | --- |
| YVYD | ≤ 0.25 |
| WNEY | ≤ 0.25 |
| VGWQ | 1.18 |
| FPFF | ≤ 0.25 |
| GAHW | ≤ 0.25 |
| GIYF | ≤ 0.25 |
| RKRF | ≤ 0.25 |
| ITDM | ≤ 0.25 |
| NCYL | ≤ 0.25 |
| LSYL | 11.2 |
| YTDM | ≤ 0.25 |
| LTYL | 0.587 |
| LNYL | ≤ 0.25 |
| MQSQ | ≤ 0.25 |
| MCSQ | 11.6 |
| KCYL | ≤ 0.25 |
| TTDM | 22.8 |
| KCSQ | ≤ 0.25 |
| TCYL | 16.2 |
| YSLM | 9.22 |
| KKFE | ≤ 0.25 |
| ELTM | ≤ 0.25 |
| TLNS | 6.81 |
| EHKW | ≤ 0.25 |

| Variant | enrichment ratio |
| --- | --- |
| HFHT | ≤ 0.25 |
| QNLL | ≤ 0.25 |
| NWYY | ≤ 0.25 |
| IMGQ | ≤ 0.25 |
| PTPW | ≤ 0.25 |
| TWNY | ≤ 0.25 |
| MCHM | 16.7 |
| MDHM | ≤ 0.25 |
| KCHM | ≤ 0.25 |
| YPGL | ≤ 0.25 |
| SGCI | 10.3 |
| SGMW | ≤ 0.25 |
| SGCV | 15.2 |
| SGMF | 13.3 |
| SGMV | 14.3 |
| SGGF | 1.06 |
| SGNL | 0.304 |
| SGHF | ≤ 0.25 |
| SGWN | ≤ 0.25 |
| SGMN | 30.2 |
| SGWV | ≤ 0.25 |
| SGMD | ≤ 0.25 |
| IRYD | ≤ 0.25 |
| ARIW | ≤ 0.25 |

| Variant | enrichment ratio |
| --- | --- |
| QYQP | ≤ 0.25 |
| YDYL | ≤ 0.25 |
| LNRM | ≤ 0.25 |
| SGMI | 25 |
| SGMS | 6.87 |
| SGMG | 0.699 |
| EIPP | ≤ 0.25 |
| EECC | ≤ 0.25 |
| SLCC | 8.22 |
| FCCC | ≤ 0.25 |
| SPCC | ≤ 0.25 |
| HPCC | ≤ 0.25 |
| IPCC | ≤ 0.25 |
| HECC | 7.31 |
| FECC | 22.6 |
| FSCC | 1.27 |
| TECC | 30 |
| SECC | 38 |
| IECC | 11.9 |
| KYGK | ≤ 0.25 |
| RDWY | ≤ 0.25 |
| FLEP | ≤ 0.25 |
| HSIW | ≤ 0.25 |
| MECC | 14.4 |

| Variant | enrichment ratio |
| --- | --- |
| NECC | ≤ 0.25 |
| QECC | ≤ 0.25 |
| APCG | ≤ 0.25 |
| HWFW | ≤ 0.25 |
| QDYL | ≤ 0.25 |
| KAQC | ≤ 0.25 |
| NSQC | ≤ 0.25 |
| TKQC | 12.8 |
| VYQC | ≤ 0.25 |
| KSQC | ≤ 0.25 |
| SHQC | ≤ 0.25 |
| VVQC | 12.7 |
| THQC | 13.1 |
| NHQC | ≤ 0.25 |
| TSQC | 14.5 |
| NQQC | ≤ 0.25 |
| VLQC | ≤ 0.25 |
| FREL | ≤ 0.25 |
| PHMW | ≤ 0.25 |
| YKAD | ≤ 0.25 |
| LFMF | ≤ 0.25 |
| WKII | ≤ 0.25 |
| WHFY | ≤ 0.25 |
| WCRI | ≤ 0.25 |

| Variant | enrichment ratio |
| --- | --- |
| QEGE | ≤ 0.25 |
| QMGE | 96.1 |
| QMWW | ≤ 0.25 |
| QMNG | 38.7 |
| QMDH | 15 |
| QMGF | 6.84 |
| QMDS | ≤ 0.25 |
| QMHF | 13.5 |
| QMHI | ≤ 0.25 |
| QMTH | ≤ 0.25 |
| QRNG | ≤ 0.25 |
| QMMI | ≤ 0.25 |
| DWSK | ≤ 0.25 |
| GLGH | ≤ 0.25 |
| IMDI | ≤ 0.25 |
| QSMQ | ≤ 0.25 |
| VMGY | ≤ 0.25 |
| NRNH | ≤ 0.25 |
| TNKN | ≤ 0.25 |
| QMNN | 12.1 |
| QMNF | 36 |
| QMNL | 3.36 |
| QMPM | ≤ 0.25 |
| QMNI | 9.75 |

| Variant | enrichment ratio |
| --- | --- |
| QENN | 3.33 |
| QMHM | 28.3 |
| QRNF | ≤ 0.25 |
| QMHQ | 13.4 |
| QMWQ | ≤ 0.25 |
| QMWM | ≤ 0.25 |
| QMHP | ≤ 0.25 |
| DYPW | ≤ 0.25 |
| LWVM | ≤ 0.25 |
| GLWV | ≤ 0.25 |
| MEAP | ≤ 0.25 |
| GFED | ≤ 0.25 |
| ATGH | 5.03 |
| EKMA | ≤ 0.25 |
| QMVG | ≤ 0.25 |
| QMHG | 13 |
| QMTR | ≤ 0.25 |
| SEQN | 21.6 |
| SEYM | 19.4 |
| SEGM | 6.17 |
| SLYM | ≤ 0.25 |
| SENL | ≤ 0.25 |
| SEEN | ≤ 0.25 |
| ISAH | ≤ 0.25 |

| Variant | enrichment ratio |
| --- | --- |
| GGLK | ≤ 0.25 |
| HLNC | ≤ 0.25 |
| DDAI | ≤ 0.25 |
| QAIL | ≤ 0.25 |
| MALL | 16.2 |
| FARL | ≤ 0.25 |
| FALL | 16.3 |
| FAAN | ≤ 0.25 |
| FFLL | ≤ 0.25 |
| MMLL | 1.58 |
| ADHN | ≤ 0.25 |
| ALCG | 4.5 |
| WHCL | ≤ 0.25 |
| SADG | ≤ 0.25 |
| LGIQ | ≤ 0.25 |
| ANMC | 22.9 |
| AIMC | ≤ 0.25 |
| INMV | 24.2 |
| INIV | ≤ 0.25 |
| ANMS | 11.6 |
| ANQF | 1.01 |
| INCV | ≤ 0.25 |
| ADMC | 2.74 |
| ADVV | 8.21 |

| Variant | enrichment ratio |
| --- | --- |
| ANMG | ≤ 0.25 |
| AWVV | ≤ 0.25 |
| AEVV | 14.7 |
| HRGK | ≤ 0.25 |
| GKTM | 1.84 |
| IPYY | ≤ 0.25 |
| KKIV | ≤ 0.25 |
| GAYK | ≤ 0.25 |
| LLMQ | ≤ 0.25 |
| HFHH | ≤ 0.25 |
| ATFM | ≤ 0.25 |
| ANLA | 5.31 |
| ANVA | 3.53 |
| AIVV | 10 |
| AHVV | ≤ 0.25 |
| QRVV | ≤ 0.25 |
| ANVV | 11.6 |
| ANLW | 9.25 |
| ANMR | 5.84 |
| HRVV | ≤ 0.25 |
| TRVV | 14.5 |
| ANMI | 26.5 |
| ANLS | 12 |
| QRFS | ≤ 0.25 |

| Variant | enrichment ratio |
| --- | --- |
| DWEC | ≤ 0.25 |
| RQRD | ≤ 0.25 |
| NCDF | ≤ 0.25 |
| HLKR | ≤ 0.25 |
| RGHG | ≤ 0.25 |
| TPEY | ≤ 0.25 |
| SLIG | ≤ 0.25 |
| YMIK | ≤ 0.25 |
| RLMY | ≤ 0.25 |
| KLYR | ≤ 0.25 |
| ANMW | ≤ 0.25 |
| LNMC | 7.24 |
| ALVT | 1.4 |
| TNMC | 35.5 |
| AKVT | 12.6 |
| ANMV | 19.1 |
| AAVT | 2.41 |
| ANMD | ≤ 0.25 |
| MNMC | 3.1 |
| ATMS | 6.27 |
| AKMS | 3.84 |
| AIMS | 14.3 |
| FEGD | ≤ 0.25 |
| YPGN | ≤ 0.25 |

| Variant | enrichment ratio |
| --- | --- |
| WAKM | ≤ 0.25 |
| PMHP | ≤ 0.25 |
| ALWL | ≤ 0.25 |
| HRYP | ≤ 0.25 |
| YHPC | ≤ 0.25 |
| LYDW | ≤ 0.25 |
| VILC | 0.339 |
| DWCS | ≤ 0.25 |
| ANVT | 15 |
| ADVT | ≤ 0.25 |
| ANND | ≤ 0.25 |
| HFIY | ≤ 0.25 |
| MIKG | ≤ 0.25 |
| SCMI | 27.9 |
| SCMG | 25.9 |
| SIMA | 4.54 |
| SCMV | 9.09 |
| SCMW | 6.03 |
| TYMA | 1.56 |
| SCIG | 3.69 |
| SCVG | 5.95 |
| SCMF | 12.3 |
| KCMF | ≤ 0.25 |
| SCHF | ≤ 0.25 |

| Variant | enrichment ratio |
| --- | --- |
| SCMA | 15.7 |
| WPNL | ≤ 0.25 |
| ERAD | ≤ 0.25 |
| SRLT | ≤ 0.25 |
| KMYN | ≤ 0.25 |
| IRST | ≤ 0.25 |
| LAMD | ≤ 0.25 |
| FSHH | ≤ 0.25 |
| WVRL | ≤ 0.25 |
| YRGN | ≤ 0.25 |
| TIYR | 2.57 |
| IKRH | ≤ 0.25 |
| VSMQ | 2.71 |
| GIAC | 11.8 |
| GNAC | 12.5 |
| GIYS | ≤ 0.25 |
| GYAC | ≤ 0.25 |
| LNAC | ≤ 0.25 |
| MNAC | 27.7 |
| GITE | ≤ 0.25 |
| MNFC | ≤ 0.25 |
| TNAC | 3.13 |
| PCAQ | ≤ 0.25 |
| DTYT | ≤ 0.25 |

| Variant | enrichment ratio |
| --- | --- |
| MFKP | ≤ 0.25 |
| SQVA | 4.56 |
| WPDN | ≤ 0.25 |
| HVPR | ≤ 0.25 |
| KKRG | ≤ 0.25 |
| QGVQ | ≤ 0.25 |
| APCH | ≤ 0.25 |
| SEAS | 26.6 |
| SEYI | 4.33 |
| SELI | 24.6 |
| KYLT | ≤ 0.25 |
| SEDT | ≤ 0.25 |
| SELT | 20.5 |
| SEWI | 3.57 |
| SLAS | 5.06 |
| SLLI | 7.62 |
| KYAS | ≤ 0.25 |
| SYLI | 0.306 |
| SELA | 12.4 |
| WRRM | ≤ 0.25 |
| YYVL | ≤ 0.25 |
| IENI | ≤ 0.25 |
| GVPH | ≤ 0.25 |
| PCMW | ≤ 0.25 |

| Variant | enrichment ratio |
| --- | --- |
| GSWF | ≤ 0.25 |
| HSKP | ≤ 0.25 |
| WEQY | ≤ 0.25 |
| IRFS | ≤ 0.25 |
| MEVT | 27.6 |
| SPLS | ≤ 0.25 |
| NEVT | ≤ 0.25 |
| SFLY | 0.911 |
| SEVT | 16.8 |
| SQVT | 5.85 |
| SLVT | 0.291 |
| KYLS | ≤ 0.25 |
| SELS | 20.9 |
| QEVT | ≤ 0.25 |
| KYLY | ≤ 0.25 |
| SELY | 11.4 |
| PENI | ≤ 0.25 |
| PNLE | ≤ 0.25 |
